Source: PubChem BioAssay
TRHR PAM – allosterically enhances the human TRH receptor | AID 493056 | TRHR cells, fluo-8 calcium fluorescence, EC20 TRH enhancement | 0.66% of 360,000 active | enhancement, % at 2 µM | P34981; in the data active means enhancement above about 30%; further: 0% is about no effect
Target sequence (P34981 whole entry, looked up): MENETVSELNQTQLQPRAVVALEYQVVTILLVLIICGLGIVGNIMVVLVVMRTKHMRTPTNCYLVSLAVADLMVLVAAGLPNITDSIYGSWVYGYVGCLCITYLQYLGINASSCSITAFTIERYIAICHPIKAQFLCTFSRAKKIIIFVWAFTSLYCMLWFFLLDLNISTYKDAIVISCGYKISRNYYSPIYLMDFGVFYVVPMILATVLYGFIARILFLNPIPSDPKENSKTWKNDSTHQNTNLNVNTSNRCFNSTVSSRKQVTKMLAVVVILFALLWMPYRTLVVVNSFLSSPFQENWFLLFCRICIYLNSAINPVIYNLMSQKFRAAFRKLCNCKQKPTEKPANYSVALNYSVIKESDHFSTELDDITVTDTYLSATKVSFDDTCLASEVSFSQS
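TRHR-expressing cells loaded with fluo-8 calcium dye were read kinetically (ex 480/em 530) during compound addition, then stimulated with an EC20 of TRH (10 nM final). Enhancement of the Gq-mediated intracellular calcium response was scored.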
Glioma ERSR ind – inducers of ER stress response in human glioma cells. U87-MG GRP78 promoter luciferase reporter, 16 h. Potency, µM, for inactives: at the top dose activation, usual class: activators. 0.02% of 420,000 active. AID 602332; active means well fitted activation curve with a large enough effect; further: potency means the concentration at half of the fitted maximal effect; series mostly up to about 76 µM; % of control where 0% means no effect; nearly all actives have a fitted effect of over 35% in size
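ERSR induction read as luciferase luminescence (Bright-Glo, 10 min at room temperature) in stably transfected human U87-MG glioma cells exposed to compounds for 16 h, using GRP78 as sensor.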
D1 potentiator – human D1 dopamine receptor positive modulation; HEK293 TREx D1 cells, calcium flux, dopamine EC20 potentiation; 0.036% of 360,000 active; AID 504651; potentiation, % at 10 µM; in the data active means potentiation above about 30%; further: 0% is about no effect
TRHR agonist – activates the human TRH receptor | TRHR cells, calcium flux fluo-8, FDSS agonist mode | activation, % at 2 µM | 0.18% of 360,000 active | AID 493084; further: 0% is about no effect
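Steps: seed TRHR cells overnight; add fluo-8 no-wash Ca dye, RT 30 min–1.5 h; record 10 s baseline; pin-transfer compounds; monitor fluorescence 1 cycle/s for the agonist window. Calcium increases flag candidate agonists.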
D1 antagonist – blocks dopamine activation of the human D1 receptor. activity change, negative = inhibition, % at 10 µM. 3.2% of 360,000 active. HEK293 TREx D1 cells, calcium flux, dopamine EC80; hits give low values. P21728; in the data active means activity change below about -30%; further: on the % scale 0 is the no-effect control and ±100 the full control effect
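HEK293 T-REx cells expressing inducible, force-coupled D1 receptor; no-wash Ca dye, 30–90 min RT. Cmpd → 180 s read at 1 Hz → EC80 DA → 180 s read.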
D1 agonist – agonists of human D1 dopamine receptor. 1% of 360,000 active. activation, % at 2 µM. P21728. HEK293 T-REx D1 cells, calcium flux, agonist mode; further: 0% is about no effect
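Tetracycline-induced HEK293 TREx D1 cells, force-coupled to calcium signalling, were dye-loaded with a no-wash calcium kit. Compound was pin-added after a 10 s baseline. Fluorescence was read kinetically at 1 cycle/s for 180 s, with calcium rises flagged as agonism.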
Starred values were filed as active, the others as inactive; / = not tested or not shown; ! = not active in a repeat. Only some compounds are listed: those with a hit (about 4% of all), similar ones and a draw of the others. Unless noted, no stated cut-off is given here; in the data, active means activation above about 30%; inactive means the rest.

SMILES	TRHR PAM	Glioma ERSR ind	D1 potentiator	TRHR agonist	D1 antagonist	D1 agonist
N#C/C(=C\c1cccs1)Sc1nc2ccccc2s1	-6.2	9.7%	-6.8	1.8	-34.7*	8.3
Cc1ccc(N=C2NC(=O)/C(=C/c3cn(C)c4ccccc34)S2)cc1C	7.3	-2.8%	-1.8	17.6	-98.5*	54.1*
CCOc1ccc(-c2nnc(NC(=O)CCCOc3cccc(C)c3)o2)cc1	1.6	2.0%	3.0	-0.4	-33.0*	4.3
Brc1[nH]nc2ccccc12	-4.2	-5.0%	-5.1	0.0	-33.4*	1.5
CC(C)[C@H]1C(=O)Nc2ccccc2N1C(=O)N[C@@H](Cc1ccccc1)C(=O)N[C@H](Cc1ccccc1)C(=O)O	1.4	-0.6%	-1.1	0.2	1.9	0.6
COc1ccccc1NC(=O)c1cc(S(=O)(=O)NCc2ccccc2)ccc1F	-2.8	-4.5%	-5.0	-2.7	-0.5	3.4
Nc1cccc[n+]1C(c1ccnc2ccccc12)[n+]1ccccc1N	/	-2.7%	/	/	/	/
COCCN=C1N[C@@H](c2ccc(Br)cc2)C(C(=O)OC)=C(C)N1Cc1ccccc1	19.7	-4.7%	-4.0	0.3	-33.7*!	33.8*!
CCOc1cccc2sc(N(CCCN(C)C)C(=O)c3ccc(S(=O)(=O)N(C)Cc4ccccc4)cc3)nc12	0.8	-5.8%	3.6	1.1	-48.3*	42.0*
COc1ccc(C(=O)/C(C#N)=N/Nc2ccccc2[N+](=O)[O-])cc1	-6.0	1.4%	-7.7	0.4	-16.8	11.7
COc1ccc(OC)c(S(=O)(=O)N2CCC(C(=O)N3CCN(Cc4ccccc4)CC3)CC2)c1	3.2	-1.6%	-3.6	-0.3	-3.1	5.5
NS(=O)(=O)c1ccc(NC(=O)c2ccc(-c3ccccc3)cc2)cc1	-3.1	-2.7%	12.2	0.5	10.0	5.5
Cc1ccc(NC(=O)c2nc(-c3ccncc3)no2)c(Cl)c1	3.3	-5.5%	-4.3	-0.3	-47.4*	11.8
O=C(CNC(=O)C1CC(=O)N(c2cccc3ccccc23)C1)Nc1ccccc1Br (configuration not stated)	7.6	-4.7%	/	0.0	-13.2	3.5
CCCC(=O)NCCc1nc2ccccc2n1CC(=O)c1ccccc1	-1.6	-0.7%	-0.6	-0.1	-11.9	0.5
Cc1cc(CSC(=N)N)c(CSC(=N)N)cc1C	-22.8	-3.5%	-2.9	0.8	-94.9*	2.1
Cc1nn(Cc2c(F)c(F)c(F)c(F)c2F)c(C)c1NC(=O)c1ccc(COc2ccccc2Cl)cc1	-1.8	-6.3%	-9.4	-0.1	-33.8*	5.8
CCOC(=O)C1(CC2CC2)CCN(Cc2cn[nH]c2-c2cccc(F)c2)CC1	-3.9	1.5%	-7.3	1.7	-38.1*	1.1
Cc1ccc(C(=O)Nc2ccc3oc(-c4ccccc4C)nc3c2)cc1	2.9	/	0.1	0.6	-17.7	1.2
COc1cccc(Cn2c(=O)n(-c3cccc(Cl)c3)c(=O)c3c4c(sc32)CN(C(C)=O)CC4)c1	3.6	5.9%	-4.6	0.7	-24.8	2.1
CC(=O)Nc1ccc(N2CCc3c(C)c(C#N)c4nc5ccccc5n4c32)cc1	-1.1	/	1.1	20.2	4.8	47.1*
CNCCC1Sc2ccccc2Oc2ccccc21 (configuration not stated)	12.1	-2.1%	-7.5	0.8	10.5	81.5*
CN1CCN(CCCNC(=O)c2ccc3nc(Cc4ccccc4)oc3c2)CC1	-2.5	-1.9%	-1.6	0.6	2.6	4.1
Cc1cc(COc2ccccc2)oc1C(=O)O	-4.4	-12.6%	1.1	0.4	7.5	1.0
c1ccc(N2OCC3Cn4c(nc5ccccc54)C32)cc1 (configuration not stated)	8.2	20.1%	-3.3	-0.1	-36.1*	5.0
SMILES	TRHR PAM	Glioma ERSR ind	D1 potentiator	TRHR agonist	D1 antagonist	D1 agonist
O=C(/C=C/c1cccc(OCc2ccccc2)c1)c1cccnc1	-9.5	2.2%	-7.0	-0.3	-37.1*	9.3
CC(=O)OCC(NC(=O)C(Cc1ccccc1)NC(=O)OC(C)(C)C)C1OC(n2cc(F)c(=O)[nH]c2=O)C(OC(C)=O)C1OC(C)=O (configuration not stated)	/	0.8%	/	/	/	/
CC/C(=C(\c1ccccc1)c1ccc(OCCN(C)C)cc1)c1ccccc1	-2.1	-5.2%	-5.3	-0.6	31.7	87.0*!
CCCCCCN(CCCCCC)C(=O)Cc1c(-c2ccc(F)cc2)[nH]c2ccccc12	8.3	-2.4%	-7.0	0.0	-60.6*	-0.6
CCCCCOC(=O)C1=C(C)NC(=O)NC1c1ccc(OC)cc1 (configuration not stated)	-1.9	-2.8%	-1.8	0.4	5.4	0.7
CCOC(=O)c1c(C)[nH]c(C)c1S(=O)(=O)NCC1CCN(Cc2ccccc2OC)CC1	-7.4	-1.7%	-3.2	-0.4	2.4	0.9
CC(C)CCCC(C)CCCC(C)CCCC(C)C(=O)O (configuration not stated)	/	-2.9%	/	/	/	/
O=C(c1cnn(-c2nccc(-c3ccco3)n2)c1C1CC1)N1CCCCC1c1cccnc1 (configuration not stated)	/	-2.6%	/	/	/	/
N#Cc1ccccc1CSc1ccc(-c2nc3ccccc3[nH]2)cn1	-6.1	7.8%	-5.8	0.0	-35.2*	15.2
S=C(NC1CCCC1)N1CCN(c2ccc(Cl)cc2)CC1	-0.1	-3.5%	-4.9	0.1	-46.2*	4.6
C(=C\c1ccnc2ccccc12)/c1ccc(-[n+]2cc[n+](-c3ccc(/C=C/c4ccnc5ccccc45)cc3)cc2)cc1	/	-1.5%	/	/	/	/
Cc1ccc(/C=c2\sc3n(c2=O)CN(c2ccc(Br)cc2)CN=3)o1	-8.8	1.0%	-11.3	0.5	-38.9*	-0.2
CN1CCC(N(C)S(=O)(=O)c2ccc(NC(=O)c3ccc(S(=O)(=O)N(C)C)cc3)cc2)CC1	/	-4.0%	/	/	/	/
Cc1cccc(NC(=O)c2cccc(NC(=O)Cc3cccs3)c2)c1	-2.4	5.9%	-6.8	0.8	-47.7*	5.0
Cc1cc2c3nonc3ccc2n1C	-11.1	5.7%	-2.6	0.1	-34.0*	1.5
CCOc1ccc(S(=O)(=O)N2CCN(C(=O)CCC(=O)N3CCOCC3)CC2)cc1	5.8	-4.5%	3.1	0.1	-4.9	1.8
O=C(Nc1cccc(C(=O)N2CCN(Cc3ccccc3)CC2)c1)c1ccccc1	7.7	-3.0%	-6.5	-0.1	-39.0*	2.8
Oc1c(Br)cc(Br)cc1CNc1ccc(F)cc1	-8.3	-5.0%	-4.5	0.5	-38.7*	2.5
COc1ccc(CCNC(=O)CCc2nnc(Cc3ccc4c(c3)OCO4)o2)c(OC)c1	-2.6	-1.7%	-5.9	-0.4	-6.4	8.6
O=C(O)CCC(=O)N1CCN(c2nc(-c3ccccc3Cl)c3cc(Br)ccc3n2)CC1	9.3	-2.0%	2.2	-0.3	-5.1	66.4*
O=C1Nc2ccc(S(=O)(=O)NCCC3=CCCCC3)c3cccc1c23	3.8	-5.8%	-8.7	0.1	-37.2*	16.8
